# Assay outcomes (PubChem)
# HP1b binding inh: HTS for Inhibitors of HP1-beta Chromodomain Interactions with Methylated Histone Tails; Chromobox protein homolog 1 (Homo sapiens), P83916; AlphaScreen HP1-beta / biotin-H3K9me3 peptide binding; Potency, µM (series often up to 114 µM), for the others: top-dose activity change, negative = inhibition, actives largely listed as inhibitors; 0.56% of 390,000 active; AID 540317, 2011; further: potency means the concentration at half of the fitted maximal effect; nearly all actives have a fitted effect of over 70% in size
#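 Compound inhibition of the preformed complex between 50 nM HP1-beta and 50 nM biotinylated H3K9me3 peptide was read by AlphaScreen. Buffer was PBS pH 7.4 with 0.01% Tween-20. Incubations ran 30 min at room temperature, with 10 ug/mL donor/acceptor beads.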
# L3MBTL1 block: qHTS Assay for the Inhibitors of L3MBTL1 | Potency, µM (titrated, usually from 57.1 µM), for inactives: at the highest dose activity, negative = inhibition, most hits filed as inhibitors | 0.66% of 230,000 active | AID 485360, 2010 | AlphaScreen L3MBTL1–H3K9me1 peptide binding; further: potency means the concentration at half of the fitted maximal effect; on the % scale 0 is the no-effect control and ±100 the full control effect; nearly all actives have a fitted effect of over 60% in size
#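 AlphaScreen assay: L3MBTL1 (50 nM final) was preincubated 30 min at room temperature with biotinylated H3(1-15)K9me1 peptide (75 nM final), then 30 min with library compounds; streptavidin donor and nickel chelate acceptor beads (10 ug/mL final) added, 30 min dark.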
# BAZ2B block: qHTS Assay for Inhibitors of BAZ2B. AlphaScreen BAZ2B-H3K14Ac peptide displacement. Bromodomain adjacent to zinc finger domain protein 2B (Homo sapiens), Q9UIF8. Potency, µM (top dose mostly 114 µM), inactives show top-dose activity change, negative = inhibition, hits mostly inhibitors. 4.4% of 360,000 active. AID 504333, 2011; further: potency means the concentration at half of the fitted maximal effect; on the % scale 0 is the no-effect control and ±100 the full control effect; nearly all actives have a fitted effect of over 60% in size
#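 Multi-concentration screen (max 110 uM) measuring displacement of acetylated histone H3 peptide from BAZ2B by AlphaScreen, using 50 nM protein, 50 nM peptide and 10 ug/mL streptavidin donor plus Ni-chelate acceptor beads.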
# PI5P4Ka inh: qHTS for Inhibitors of phosphatidylinositol 5-phosphate 4-kinase (PI5P4K); Phosphatidylinositol 5-phosphate 4-kinase type-2 alpha (Homo sapiens), P48426; PI5P4Kalpha enzyme, ADP-Glo luminescence, 60 min; hits give low values; max response, %; 1.2% of 330,000 active; AID 652105, 2013; active means max response of -50% or lower; inconclusive means between -30% and -50%; inactive means -30% or higher; further: value at the top dose of about 77 µM; on the % scale 0 is the no-effect control and ±100 the full control effect
# Target sequence (P48426 whole entry, looked up): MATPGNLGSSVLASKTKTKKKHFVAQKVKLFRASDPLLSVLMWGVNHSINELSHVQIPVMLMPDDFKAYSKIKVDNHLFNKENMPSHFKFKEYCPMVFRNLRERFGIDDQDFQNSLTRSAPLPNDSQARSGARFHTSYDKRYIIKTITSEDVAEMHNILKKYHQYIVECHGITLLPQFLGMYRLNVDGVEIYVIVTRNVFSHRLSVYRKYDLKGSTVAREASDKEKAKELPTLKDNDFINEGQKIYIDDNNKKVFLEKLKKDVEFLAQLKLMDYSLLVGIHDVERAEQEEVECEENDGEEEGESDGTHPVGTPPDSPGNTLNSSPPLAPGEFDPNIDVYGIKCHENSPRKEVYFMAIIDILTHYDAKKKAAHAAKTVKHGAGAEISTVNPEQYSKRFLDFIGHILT
#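 ADP-Glo luminescence end-point read after a 60 min room-temperature kinase reaction of PI5P4Kalpha plus substrate, initiated with ATP at 5 microM final. Buffer: 0.038 M HEPES pH 7.4, EGTA, 0.1% CHAPS, 5% DMSO.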
# G9a block: qHTS Assay for Inhibitors of Histone Lysine Methyltransferase G9a; AID 504332, 2011; G9a H3K9 monomethylation, AlphaScreen, 2 h; Potency, µM (doses to about 102 µM), inactives show at the highest dose activity, negative = inhibition, actives largely listed as inhibitors; 8.8% of 350,000 active; further: potency means the concentration at half of the fitted maximal effect; on the % scale 0 is the no-effect control and ±100 the full control effect; nearly all actives have a fitted effect of over 75% in size
#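 Methyltransferase reactions run at room temperature for 2 h (20 nM enzyme, 500 nM biotin-H3K9 peptide, 20 uM SAM) after a 15 min compound preincubation; product detected by AlphaScreen beads and anti-H3K9me1 antibody.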
# JMJD2A Tudor inh: qHTS Assay for Inhibitors of JMJD2A-Tudor Domain | Lysine-specific demethylase 4A (Homo sapiens), O75164 | AlphaScreen JMJD2A-Tudor / H3K4me3 peptide binding | Potency, µM (titrated, usually from 114 µM), for the others: at the top dose activity change, negative = inhibition, actives largely listed as inhibitors | 4.4% of 390,000 active; further: potency means the concentration at half of the fitted maximal effect; on the % scale 0 is the no-effect control and ±100 the full control effect; nearly all actives have a fitted effect of over 50% in size
# An asterisk follows results filed as active; u = inconclusive; x = not tested or not shown; ! = not confirmed by another sample; [ ] = another dose, or the depositor's remark. Rows were chosen to be rich in hits. Some 11% of all compounds tested hit in one or more screens of this group. Unless noted, the call rests on the fitted dose curve; in most records, active means well fitted inhibition curve with a large enough effect; inconclusive means small, poorly fitted or top-dose-only effect; inactive means no such curve, though single readings can be large or run the other way.
SMILES,HP1b binding inh,L3MBTL1 block,BAZ2B block,PI5P4Ka inh,G9a block,JMJD2A Tudor inh
COc1ccc(/C(O)=C2/C(=O)C(=O)N(CCN(C)C)C2c2ccccc2)cc1Cl (stereo not given),34%,x,u,-4,-48%[12.7 µM],-1%
Cc1cc(C)c(S(=O)(=O)Oc2ccccc2[N+](=O)[O-])c(C)c1,32%,x,x,2,x,-18%
CCCCN(C)C(=O)c1ccc2c(c1)N(Cc1ccc(F)cc1)C(=O)c1ccccc1S2(=O)=O,25%,x,-25%,x,-23%[59 µM],-27%
Cc1nn2c(=O)cc(COC(=O)c3ccc(S(=O)(=O)N4CCCCC4)cc3)nc2s1,28%,x,7%,8,15%,-13%
O=c1c2ccccc2nnn1CSc1nnc(-c2cccnc2)n1-c1ccccc1F,7%,-5%,0%,-5,50µM*,-16%
Cc1ccc(SCC(=O)Nc2ccc(S(=O)(=O)Nc3nccs3)cc2)cc1,-5%,-14%,u,-19,13µM*,-27%
C[C@@H](CN1C2=NC[C@H](C)N2C[C@H]1Cc1ccc(O)cc1)NC(=O)CCC1CCCCC1,24%,-2%,-13%,-4,7%[12.7 µM],-32%
N#Cc1nc(-c2ccco2)oc1N1CCOCC1,33%,3%,4%,x,9%[59 µM],-4%
O=C(COC(=O)c1cc(-c2cccs2)nn1-c1ccccc1)Nc1ccc(Cl)c([N+](=O)[O-])c1,11%,-8%,1%,0,40µM*,-18%
N#Cc1ccc(CN2CC[C@@]3(CCCN(C(=O)c4ccco4)C3)C2)cc1,x,x,x,x,-2%[12.7 µM],x
CCOc1ccccc1NC(=O)c1cc2c(=O)oc3ccccc3c2s1,50%,x,15%[57.1 µM],x,3%[59 µM],-26%
O=C(O)[C@@H]1C[C@H](C(=O)O)N1,17%,x,x,x,12µM*!,4%
CC(C)Oc1ccc(C(=O)Nc2ncn[nH]2)cc1,60%,-5%,50µM*,-6,-71%,u
O=C(Nc1nc2c(s1)CCCC2)c1cc(-c2ccccc2)nc2ccccc12,-4%,-12%,-33%,18,13µM*,-32%
CC(=O)CSc1nnc(CN2C(=O)CSc3ccc(C(F)(F)F)cc32)n1C,37%,5%,-1%,-19,45µM*,-13%
Cn1c(SCc2ccccc2)nccc1=O,26%,x,x,5,x,-8%
COC(=O)c1ccc(NC(=O)CSc2ccccc2)cc1,u,2%,12%,-12,-2%[59 µM],32µM*
COc1cc(NC(=O)CSc2ncc(S(=O)(=O)c3ccc(Br)cc3)c(=O)[nH]2)cc(OC)c1,3%,x,u,x,-26%[59 µM],u
CCC(Sc1nc2ncccc2o1)C(=O)Nc1cccc(C)c1 (stereo not given),20%,x,-13%,x,5%[59 µM],-2%
CCOc1ccc2nc(NC(=O)CSc3nc(-c4ccccc4)c(C#N)c(=O)[nH]3)sc2c1,u,x,-27%,u,u,50µM*
CCCCOc1ccccc1Cn1c(=O)sc2ccccc21,222%,x,259%,x,272%[59 µM],197%
CC1=NN(c2ccccc2)C(=O)/C1=C/c1cn(C)c2ccccc12,11µM*,u,5µM*,24,-48%,6.3µM*
O=C(O)/C(=C\c1ccc(Cl)cc1)c1ccc(S(=O)(=O)N2CCCC2)s1,7%,-1%,u,1,u,-24%
CC(C)C[C@@H](CNCC(=O)[C@H](C)NC(=O)c1[nH]cnc1C(=O)N[C@@H](C)CN)NC(=O)c1nc[nH]c1C(=O)N[C@@H](CO)C(=O)O,27%,x,x,1,x,89µM*
